Hit rate of the full screen: of about 360,000 compounds, about 2,300 (0.64%) were called active. The sample holds actives, similar compounds and a random draw of the others, so the mix is not that of the screen. Values without a mark were called inactive.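 The calls were made as follows: active = compounds giving at least 50% protection of heart cells from peroxide-induced death in the single-dose screen, raw or plate-pattern-corrected value; inactive = the rest.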

This assay can be described thus: H9c2 cardiomyocyte survival under peroxide injury – uHTS, H9c2 cells, ATPLite luminescence, primary screen (AID 588492).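 Also: 0% = DMSO wells with peroxide and 100% = DMSO wells without peroxide.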 To be noted: H9c2 cardiomyocytes, 2 h, at 20 µM, active compounds read high. (ATP-based viability assays read luminescence as a measure of living cells.)
Turning to `CCCCC(=O)Nc1ccc2c(c1)C(=O)NC2=O`, the protection from H2O2 cell death is 9.9%.
With `Nc1nonc1-n1nnc(C(=O)N/N=C/c2cc(Br)ccc2O)c1CSC1=NCCS1`, the protection from H2O2 cell death is 56.9% (active).
The value for `Cc1nonc1OCCn1nnnc1N` was -1.7%; that for `O=C(CCS(=O)(=O)Cc1ccccc1)Nc1ccc2c(c1)OCCO2` was 0.6%; that for `Cc1cc(C)c(-c2csc(NC(=O)CCCc3nc4ccccc4c(=O)[nH]3)n2)c(C)c1` was -4.2%.
On to `COc1cccc(/C=C(/CC(=O)Nc2ccc(N3CCOCC3)cc2)c2nc3ccccc3s2)c1`, for which the protection from H2O2 cell death was -4.6%.
As to `CN(C(=O)c1ccccn1)c1nnc(-c2ccccn2)s1`, the protection from H2O2 cell death is -5.5%.
For the molecule `O=Cc1c(N2CCN(c3cccc(Cl)c3)CC2)nc2ccccn2c1=O`, the protection from H2O2 cell death was 42.7%.
The value for `COc1cc(Br)cc(/C=N/c2ncn[nH]2)c1O` was 88.7% (active).
The value for `COc1ccc(/C=C2/S/C(=N/N=C3\CC4CCC3(C)C4(C)C)NC2=O)cc1` (configuration not stated) was -7.9%.
Under `CCOC(=O)CSc1nc(N2CCOCC2)c2c(c1C#N)CC(C(C)C)OC2` (configuration not stated) stands -4%; under `Cc1cccc(NC(=S)NCCc2ccc(Cl)cc2)c1C`, -6.5%; under `COc1cc(OC)c(C(=O)OC(C)C(=O)Nc2cc(C(F)(F)F)ccc2Cl)cc1OC` (configuration not stated), -5%.
`Cn1c(C(=O)N2CCC(C(N)=O)CC2)cc2c(=O)n(C)c3ccccc3c21`: the protection from H2O2 cell death is 1.2%.
Under `Cc1ccc(-c2csc(NC(=O)Cn3[nH]c(=O)c4ccccc4c3=O)n2)cc1` stands 52% (active).
The value for `COc1ccc(OC)c(C(O)c2ncc(-c3cccc(C(F)(F)F)c3)[nH]2)c1` (configuration not stated) was -12.4%; that for `Cc1nc(S(=O)(=O)c2ccc(Br)cc2)nc2c1CCC2` was -2.2%.
Under `COc1ccc(-c2ccc(Nc3ccc(S(=O)(=O)N4CCCC4)cc3)nn2)cc1OC` stands 58.5% (active); under `CCN(CC)CCNc1ccc(Cl)cc1[N+](=O)[O-]`, 9.1%; under `CC(=NNC(=S)N1CCCCCC1)c1ccccn1`, -14.3%.
Turning to `CCc1ccc2c(c1)cc(CN(C(=S)Nc1ccccc1Cl)C1CC1)c1nnnn12`, the protection from H2O2 cell death is -3.2%.
In the case of `COc1ccc(CCNc2cc(C)nc3c(-c4ccc(Cl)cc4)c(C)nn23)cc1OC`, the protection from H2O2 cell death was 0.4%.
`N=c1ccn(CC(=O)NC(N)=O)c2ccccc12`: the protection from H2O2 cell death was 4.5%.
The value for `CCn1c(SC(C)C(=O)Nc2ccc(N3CCOCC3)cc2)nnc1-c1ccco1` (configuration not stated) was -3.9%; that for `O=C(NN=Cc1ccccc1O)C(=O)NN=Cc1ccccc1O` was 53.6% (active); that for `O=C(OCc1cn([C@H]2C[C@H](c3ccccc3)N(C(=O)c3cccs3)C[C@@H]2O)nn1)c1ccccc1` was -0.9%.
The value for `CCc1nc2ccc(C(=O)NCCNC(C)=O)cn2c1N(CC)Cc1cccc(Br)c1` was 4.8%.

For the origin of these results see PubChem BioAssay AID588492 (Sanford-Burnham Center for Chemical Genomics, 2011).
